# Data published in the supplement of paper PMC10849652.
# The full data set covers some 7,900 targets. This sample favours those with a hit. About 0.6% of all pairs of compound and target were hits. Unmarked numbers belong to inactive results.
# Assays:
# Experiment in all cases: log2 fold change, soluble protein after heating vs DMSO (PISA); higher = thermal stabilisation; K562 cells, 10 uM, 30 min; active = over 0.2 and 3.5 SD of the protein, either way, in both replicates (recomputed)
# [1] = compound: CS(=O)(=O)c1ccc(-c2cnc(N)c(C(=O)Nc3ccccc3)n2)cc1
# How it was run: (§1)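 Values are thermal stability changes relative to control samples and are taken from duplicates. They are stated as log2 fold changes. Before quantification by TMTpro 16plex LC-MS/MS with equalised channel sums, K562 cells at 2×10^6 cells/mL were treated with 10 μM compound for 30 min, heated in aliquots for 3 min across 48°C-58°C, pooled, extracted in PBS with 0.5% NP-40 at 4°C, and centrifuged at 21,000xg for 90 min to give the soluble supernatant.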
# crizotinib = compound: C[C@@H](Oc1cc(-c2cnn(C3CCNCC3)c2)cnc1N)c1c(Cl)ccc(F)c1Cl [crizotinib]
# How it was run: as §1
# [2] = compound: C[C@H](C1=CC=C(C=C1)C(=O)NC2=C3C=CNC3=NC=C2)N
# How it was run: as §1
# duvelisib = compound: C[C@H](Nc1ncnc2nc[nH]c12)c1cc2cccc(Cl)c2c(=O)n1-c1ccccc1 [duvelisib]
# How it was run: as §1
# gandotinib = compound: Cc1cc(Nc2cc(CN3CCOCC3)c3nc(C)c(Cc4ccc(Cl)cc4F)n3n2)n[nH]1 [gandotinib]
# How it was run: as §1
# tozasertib = compound: Cc1cc(Nc2cc(N3CCN(C)CC3)nc(Sc3ccc(NC(=O)C4CC4)cc3)n2)n[nH]1 [tozasertib]
# How it was run: as §1
# [3] = compound: Cc1cc(SCc2sc(-c3ccc(C(F)(F)F)cc3)nc2C)ccc1OCC(=O)O
# How it was run: as §1
# doramapimod = compound: Cc1ccc(-n2nc(C(C)(C)C)cc2NC(=O)Nc2ccc(OCCN3CCOCC3)c3ccccc23)cc1 [doramapimod]
# How it was run: as §1
# [4] = compound: C[C@@H]1COCCN1C2=NC(=NC(=C2)C3(CC3)S(=O)(=O)C)C4=C5C=CNC5=CC=C4
# How it was run: as §1
# ispinesib = compound: Cc1ccc(C(=O)N(CCCN)[C@@H](c2nc3cc(Cl)ccc3c(=O)n2Cc2ccccc2)C(C)C)cc1 [ispinesib]
# How it was run: as §1
# UniProt Q8WV93, sequence (Q8WV93 whole entry, looked up): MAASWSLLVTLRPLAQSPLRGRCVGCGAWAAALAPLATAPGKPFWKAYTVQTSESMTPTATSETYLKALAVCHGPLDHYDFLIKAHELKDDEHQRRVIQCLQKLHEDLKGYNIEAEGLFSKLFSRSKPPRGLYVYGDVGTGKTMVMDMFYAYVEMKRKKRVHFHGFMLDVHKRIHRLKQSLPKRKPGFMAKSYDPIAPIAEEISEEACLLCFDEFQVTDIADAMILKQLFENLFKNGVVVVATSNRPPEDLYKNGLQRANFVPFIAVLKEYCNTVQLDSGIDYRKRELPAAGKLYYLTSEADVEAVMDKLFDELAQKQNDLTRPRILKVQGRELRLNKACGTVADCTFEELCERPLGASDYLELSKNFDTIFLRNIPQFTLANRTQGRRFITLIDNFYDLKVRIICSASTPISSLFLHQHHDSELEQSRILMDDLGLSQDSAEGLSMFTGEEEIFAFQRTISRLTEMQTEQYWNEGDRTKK
# UniProt O14965, sequence (O14965 whole entry, looked up): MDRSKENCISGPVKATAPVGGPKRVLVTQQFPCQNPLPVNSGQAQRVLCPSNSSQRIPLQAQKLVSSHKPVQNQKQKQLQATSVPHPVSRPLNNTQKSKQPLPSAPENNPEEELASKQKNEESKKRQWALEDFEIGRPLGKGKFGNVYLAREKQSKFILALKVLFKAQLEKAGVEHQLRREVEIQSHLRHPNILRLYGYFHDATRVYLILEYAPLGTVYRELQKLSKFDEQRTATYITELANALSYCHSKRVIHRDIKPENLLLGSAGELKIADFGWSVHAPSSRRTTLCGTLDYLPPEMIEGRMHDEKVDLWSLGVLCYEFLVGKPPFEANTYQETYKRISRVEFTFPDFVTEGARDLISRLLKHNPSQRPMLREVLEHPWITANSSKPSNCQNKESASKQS
# UniProt P00966, sequence (P00966 whole entry, looked up): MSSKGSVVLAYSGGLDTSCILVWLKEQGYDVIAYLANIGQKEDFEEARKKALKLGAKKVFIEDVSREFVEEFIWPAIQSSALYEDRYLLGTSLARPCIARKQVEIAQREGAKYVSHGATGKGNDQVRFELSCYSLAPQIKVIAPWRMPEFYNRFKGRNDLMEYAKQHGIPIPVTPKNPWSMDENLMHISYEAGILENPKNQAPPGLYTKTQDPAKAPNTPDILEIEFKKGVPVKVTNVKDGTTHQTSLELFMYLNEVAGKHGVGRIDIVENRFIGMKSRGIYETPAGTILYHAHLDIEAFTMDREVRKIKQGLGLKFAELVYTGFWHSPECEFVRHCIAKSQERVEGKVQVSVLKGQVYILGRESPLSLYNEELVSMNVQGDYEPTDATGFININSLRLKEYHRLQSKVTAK
# UniProt Q9UNA0, sequence (Q9UNA0 whole entry, looked up): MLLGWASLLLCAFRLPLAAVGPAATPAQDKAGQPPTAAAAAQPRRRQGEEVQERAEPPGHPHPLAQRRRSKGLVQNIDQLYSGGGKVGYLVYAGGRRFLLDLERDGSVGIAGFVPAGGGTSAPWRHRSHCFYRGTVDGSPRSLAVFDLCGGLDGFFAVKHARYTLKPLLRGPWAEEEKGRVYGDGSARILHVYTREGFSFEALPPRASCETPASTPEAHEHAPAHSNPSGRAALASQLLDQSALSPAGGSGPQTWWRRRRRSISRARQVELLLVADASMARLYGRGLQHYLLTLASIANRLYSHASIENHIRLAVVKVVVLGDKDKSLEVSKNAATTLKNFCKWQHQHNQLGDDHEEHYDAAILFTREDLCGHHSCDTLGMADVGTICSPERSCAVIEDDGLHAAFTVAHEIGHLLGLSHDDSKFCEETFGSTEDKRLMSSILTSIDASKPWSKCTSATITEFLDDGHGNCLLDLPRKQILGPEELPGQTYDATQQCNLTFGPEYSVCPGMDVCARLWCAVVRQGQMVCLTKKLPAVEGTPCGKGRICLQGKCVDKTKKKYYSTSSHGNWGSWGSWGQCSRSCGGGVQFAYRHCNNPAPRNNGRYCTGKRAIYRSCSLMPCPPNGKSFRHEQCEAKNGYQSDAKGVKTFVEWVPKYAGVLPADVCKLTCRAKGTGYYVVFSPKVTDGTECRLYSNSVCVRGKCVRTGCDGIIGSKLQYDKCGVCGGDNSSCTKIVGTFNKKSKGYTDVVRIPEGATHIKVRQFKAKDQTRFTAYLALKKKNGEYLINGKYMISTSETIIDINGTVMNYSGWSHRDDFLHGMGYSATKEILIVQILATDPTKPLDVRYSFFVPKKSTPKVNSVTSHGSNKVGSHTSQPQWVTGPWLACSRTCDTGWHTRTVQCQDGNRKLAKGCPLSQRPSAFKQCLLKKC
# UniProt P49748, sequence (P49748 whole entry, looked up): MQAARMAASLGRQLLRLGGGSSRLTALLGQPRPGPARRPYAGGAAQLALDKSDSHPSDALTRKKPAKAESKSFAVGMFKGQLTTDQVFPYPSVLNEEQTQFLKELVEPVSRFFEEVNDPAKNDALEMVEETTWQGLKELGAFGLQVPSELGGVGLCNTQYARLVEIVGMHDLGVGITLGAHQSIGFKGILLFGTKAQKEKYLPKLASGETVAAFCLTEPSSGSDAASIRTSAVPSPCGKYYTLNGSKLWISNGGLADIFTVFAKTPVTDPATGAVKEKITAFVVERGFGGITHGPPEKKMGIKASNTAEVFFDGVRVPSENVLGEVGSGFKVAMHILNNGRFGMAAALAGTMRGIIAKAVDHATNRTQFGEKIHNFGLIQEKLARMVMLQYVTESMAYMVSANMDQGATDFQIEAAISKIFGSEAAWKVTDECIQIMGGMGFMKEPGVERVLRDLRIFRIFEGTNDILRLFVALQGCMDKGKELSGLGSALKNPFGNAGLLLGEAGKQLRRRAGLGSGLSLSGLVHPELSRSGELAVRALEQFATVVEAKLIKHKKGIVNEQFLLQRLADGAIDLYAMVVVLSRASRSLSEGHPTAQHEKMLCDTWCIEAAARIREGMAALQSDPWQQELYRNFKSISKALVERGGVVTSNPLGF
# UniProt Q8WUW1, sequence (Q8WUW1 whole entry, looked up): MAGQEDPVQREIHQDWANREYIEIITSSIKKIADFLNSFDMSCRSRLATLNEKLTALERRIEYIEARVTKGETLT
# UniProt Q9H6S1, sequence (Q9H6S1 whole entry, looked up): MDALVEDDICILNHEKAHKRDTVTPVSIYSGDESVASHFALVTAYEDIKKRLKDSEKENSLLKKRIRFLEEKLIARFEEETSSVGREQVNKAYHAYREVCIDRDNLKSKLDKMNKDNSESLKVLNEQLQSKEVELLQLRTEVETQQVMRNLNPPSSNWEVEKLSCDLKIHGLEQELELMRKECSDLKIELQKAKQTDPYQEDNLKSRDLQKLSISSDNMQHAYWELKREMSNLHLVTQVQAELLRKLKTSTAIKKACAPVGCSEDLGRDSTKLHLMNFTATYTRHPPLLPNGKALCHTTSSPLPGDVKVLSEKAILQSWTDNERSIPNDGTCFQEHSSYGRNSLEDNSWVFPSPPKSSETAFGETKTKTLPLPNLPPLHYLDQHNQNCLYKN
# UniProt P25440, sequence (P25440 whole entry, looked up): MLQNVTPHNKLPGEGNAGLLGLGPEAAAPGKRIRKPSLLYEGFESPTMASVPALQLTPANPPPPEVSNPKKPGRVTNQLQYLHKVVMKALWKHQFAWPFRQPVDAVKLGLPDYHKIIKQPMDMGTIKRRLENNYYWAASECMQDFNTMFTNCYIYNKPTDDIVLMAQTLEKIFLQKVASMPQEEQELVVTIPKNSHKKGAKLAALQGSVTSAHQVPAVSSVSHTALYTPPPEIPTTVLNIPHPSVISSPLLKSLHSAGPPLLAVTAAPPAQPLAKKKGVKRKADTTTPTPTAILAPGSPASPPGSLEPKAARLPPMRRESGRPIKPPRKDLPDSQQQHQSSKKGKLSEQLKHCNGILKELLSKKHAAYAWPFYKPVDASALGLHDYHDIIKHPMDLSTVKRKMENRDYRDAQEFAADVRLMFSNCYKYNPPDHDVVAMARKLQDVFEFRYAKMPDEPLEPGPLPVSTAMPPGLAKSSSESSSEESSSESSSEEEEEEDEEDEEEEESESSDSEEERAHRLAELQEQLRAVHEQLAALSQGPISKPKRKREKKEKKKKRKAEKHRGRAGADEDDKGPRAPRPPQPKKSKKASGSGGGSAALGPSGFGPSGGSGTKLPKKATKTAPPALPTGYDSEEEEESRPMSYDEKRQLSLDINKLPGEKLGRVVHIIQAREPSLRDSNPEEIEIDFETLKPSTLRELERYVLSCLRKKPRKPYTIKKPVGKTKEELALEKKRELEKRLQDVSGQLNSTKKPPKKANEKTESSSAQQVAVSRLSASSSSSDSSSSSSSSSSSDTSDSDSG
# UniProt Q8N5I2, sequence (Q8N5I2 whole entry, looked up): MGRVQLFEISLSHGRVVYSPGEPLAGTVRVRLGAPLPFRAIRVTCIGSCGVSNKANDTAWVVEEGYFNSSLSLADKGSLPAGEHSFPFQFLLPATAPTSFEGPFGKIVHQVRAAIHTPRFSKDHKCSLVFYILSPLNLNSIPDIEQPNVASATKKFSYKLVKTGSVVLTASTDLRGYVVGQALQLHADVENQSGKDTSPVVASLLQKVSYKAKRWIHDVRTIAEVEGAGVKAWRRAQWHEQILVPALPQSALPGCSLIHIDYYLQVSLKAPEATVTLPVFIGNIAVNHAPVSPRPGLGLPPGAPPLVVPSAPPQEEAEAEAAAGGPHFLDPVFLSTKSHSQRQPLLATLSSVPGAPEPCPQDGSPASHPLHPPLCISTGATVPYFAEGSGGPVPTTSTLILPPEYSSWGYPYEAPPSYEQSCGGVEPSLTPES
# UniProt Q9UII2, sequence (Q9UII2 whole entry, looked up): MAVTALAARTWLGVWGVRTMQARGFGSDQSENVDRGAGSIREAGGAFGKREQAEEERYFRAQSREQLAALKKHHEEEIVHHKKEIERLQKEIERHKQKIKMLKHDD
# UniProt Q9Y587, sequence (Q9Y587 whole entry, looked up): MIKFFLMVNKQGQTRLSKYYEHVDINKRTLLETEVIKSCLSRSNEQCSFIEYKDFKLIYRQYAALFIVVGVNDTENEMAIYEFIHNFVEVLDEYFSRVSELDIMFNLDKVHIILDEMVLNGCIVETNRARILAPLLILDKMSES
Target,log2 fold change [1],log2 fold change (crizotinib),log2 fold change [2],log2 fold change (duvelisib),log2 fold change (gandotinib),log2 fold change (tozasertib),log2 fold change [3],log2 fold change (doramapimod),log2 fold change [4],log2 fold change (ispinesib)
BRD2 isoform 2 (UniProt P25440),0.618,0.006,-0.065,0.295,-0.089,0.168,-0.083,0.064,–,–
AGAP3 isoform 4 (UniProt Q96P47),-0.041,-0.231,0.07,–,–,0.183,–,0.125,-0.133,-0.069
AMD1 (UniProt P17707),-0.058,0.059,–,–,0.043,0.105,–,-0.07,0.035,0.008
APOBEC3G (UniProt Q9HC16),-0.065,0.059,–,-0.189,–,0.013,0.102,0.023,-0.165,-0.01
BLVRB (UniProt P30043),0.04,-0.006,-0.081,0.016,-0.085,-0.011,0.002,-0.027,0.036,-0.012
APAF1 (UniProt O14727),-0.045,0.045,-0.061,0.268,0.047,–,0.119,0.006,0.115,-0.181
BRK1 isoform 2 (UniProt Q8WUW1),-0.004,0.029,-0.276,0.086,-0.024,-0.047,-0.035,-0.041,0.11,0.18
ATR (UniProt Q13535),0.063,-0.021,0.022,0.004,-0.09,-0.038,0.026,-0.123,–,0.004
AFG1L (UniProt Q8WV93),-0.04,-0.027,0.001,0.078,–,-0.147,-0.019,0.002,0.074,-0.253
ACSF3 (UniProt Q4G176),0.018,0.063,0.026,0.014,0.09,0.023,0.022,-0.027,-0.002,0.174
B4GALNT1 (UniProt Q00973),0.198,0.014,-0.019,0.06,-0.077,-0.003,0.12,0.065,-0.003,-0.077
AKT1 (UniProt P31749),-0.013,-0.104,0.135,-0.062,-0.144,0.032,0.298,-0.005,-0.188,-0.03
BRAF (UniProt P15056),0.006,0.023,-0.072,-0.014,-0.013,-0.004,-0.014,–,0.034,-0.024
ADAMTS5 (UniProt Q9UNA0),0.077,0.084,-0.08,0.111,0.178,-0.093,-0.136,0.052,–,-0.035
ABITRAM (UniProt Q9NX38),0.055,0.012,-0.011,0.029,0.169,-0.012,0.079,0.006,0.1,0.108
ATP1A1 (UniProt P05023),0.032,0.165,-0.117,0.029,-0.049,-0.061,-0.035,-0.047,0.028,0.106
ADPRHL2 (UniProt Q9NX46),0.052,0.092,-0.072,0.17,0.07,-0.077,0.039,-0.017,0.045,0.303 (active)
ABCA4 (UniProt P78363),0.286,0.035,0.019,–,0.452,-0.055,–,0.004,0.036,-0.119

Target,log2 fold change [1],log2 fold change (crizotinib),log2 fold change [2],log2 fold change (duvelisib),log2 fold change (gandotinib),log2 fold change (tozasertib),log2 fold change [3],log2 fold change (doramapimod),log2 fold change [4],log2 fold change (ispinesib)
AP2M1 (UniProt C9JTK4),0.105,0.048,0.08,0.147,–,0.057,-0.03,0.032,0.158,–
AP4S1 (UniProt Q9Y587),-0.027,-0.028,0.133,-0.122,–,–,0.013,-0.088,0.065,–
ABCB6 (UniProt Q9NP58),0.03,-0.457 (active),-0.057,0.015,-0.031,-0.017,-0.028,0.049,0.093,-0.207
BAD (UniProt Q92934),0.171,0.076,-0.036,0.081,0.018,–,-0.033,0.003,0.076,0.025
ACADVL isoform 3 (UniProt P49748),0.042,0.021,-0.058,0.081,-0.01,0.003,-0.005,-0.065,0.078,-0.01
ASB6 (UniProt Q9NWX5),0.019,0.013,–,–,0.109,–,–,0.037,-0.025,-0.143
APH1A (UniProt Q96BI3),0.048,-0.151,0.021,0.035,-0.075,0.015,-0.036,0.073,–,–
APOH (UniProt P02749),-0.22,-0.179,-0.071,-0.017,-0.747,-0.125,0.458,-0.108,–,-0.595
ATP5IF1 (UniProt Q9UII2),0.004,0.058,0.018,-0.035,-0.056,-0.079,-0.082,-0.015,-0.006,-0.019
ARRDC1 (UniProt Q8N5I2),0.015,–,0.205,-0.263,0.1,-0.075,-0.071,–,-0.097,-0.082
AUH (UniProt Q13825),–,-0.301,-0.105,-0.036,-0.127,-0.098,0.135,0.071,–,-0.069
AP2S1 (UniProt M0QZ21),–,–,–,–,–,-0.253,–,–,–,–
AZI2 (UniProt Q9H6S1),0.074,–,–,–,–,0.329,–,–,–,-0.019
ADD1 isoform 4 (UniProt P35611),–,0.152,0.186,–,-0.153,–,–,-0.075,-0.213,–
ASS1 (UniProt P00966),0.033,–,-0.079,0.039,-0.014,-0.085,-0.062,–,0.017,-0.205
ARHGAP25 isoform 4 (UniProt P42331),–,–,0.309,-0.067,-0.056,0.111,0.299,–,-0.066,–
BSCL2 isoform 4 (UniProt Q96G97),–,–,-0.007,0.129,-0.086,0.008,0.111,–,0.05,–
AURKA (UniProt O14965),0.198,–,0.066,-0.058,1.01 (active),–,-0.013,0.051,-0.251,-0.107
